# Data reported in publication PMC7862700, “An all-to-all approach to the identification of sequence-specific readers for epigenetic DNA modifications on cytosine”.
# Experiments:
# Test in all cases: DAPPL (digital affinity profiling via proximity ligation, sequencing); 10 mM Tris-HCl pH 7.5, 50 mM NaCl, 1 mM DTT, 4% glycerol, room temperature, 30 min; GST-TFs on glutathione beads, 16-mer random dsDNA library, 0.1% formaldehyde crosslink after washing; high values mean tight binding
# Conditions in all cases: protein: recombinant; tags: N-terminal GST; dsDNA, one strand shown
# FLI1 = target: T1, FLI1 (Homo sapiens, UniProt Q01543 1-452)
# T1 sequence: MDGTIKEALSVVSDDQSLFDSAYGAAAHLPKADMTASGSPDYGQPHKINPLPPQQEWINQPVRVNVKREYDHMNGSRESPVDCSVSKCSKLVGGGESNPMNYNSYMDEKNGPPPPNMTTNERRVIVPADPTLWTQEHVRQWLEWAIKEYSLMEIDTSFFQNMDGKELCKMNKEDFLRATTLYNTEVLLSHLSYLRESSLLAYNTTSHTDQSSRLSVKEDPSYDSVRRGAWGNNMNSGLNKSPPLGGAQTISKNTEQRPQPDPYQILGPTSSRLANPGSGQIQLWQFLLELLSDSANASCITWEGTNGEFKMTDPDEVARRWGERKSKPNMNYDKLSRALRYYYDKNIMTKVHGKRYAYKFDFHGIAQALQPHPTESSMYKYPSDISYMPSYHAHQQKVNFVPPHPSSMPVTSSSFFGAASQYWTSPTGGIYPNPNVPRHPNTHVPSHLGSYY
# Procedure, shortened: (§1)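 Human transcription factors carrying a GST fusion were produced in yeast, bound to glutathione beads, tagged with DNA barcodes and pooled together with a tag-only sample. Each pool was held with 200 nmole of a random double-stranded 16-mer DNA library in Tris/NaCl/DTT/glycerol buffer for 30 min at room temperature, then washed, crosslinked in 0.1% formaldehyde, proximity-ligated with BsaI/T4 ligase (1 h, 37 °C), PCR-amplified and sequenced on an Illumina NextSeq500. Binding signal is the read frequency of each hexamer for a given factor divided by its frequency in the tag-only sample.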
# ELK1 = target: T2, ELK1 (Homo sapiens, UniProt P19419 1-428)
# T2 sequence: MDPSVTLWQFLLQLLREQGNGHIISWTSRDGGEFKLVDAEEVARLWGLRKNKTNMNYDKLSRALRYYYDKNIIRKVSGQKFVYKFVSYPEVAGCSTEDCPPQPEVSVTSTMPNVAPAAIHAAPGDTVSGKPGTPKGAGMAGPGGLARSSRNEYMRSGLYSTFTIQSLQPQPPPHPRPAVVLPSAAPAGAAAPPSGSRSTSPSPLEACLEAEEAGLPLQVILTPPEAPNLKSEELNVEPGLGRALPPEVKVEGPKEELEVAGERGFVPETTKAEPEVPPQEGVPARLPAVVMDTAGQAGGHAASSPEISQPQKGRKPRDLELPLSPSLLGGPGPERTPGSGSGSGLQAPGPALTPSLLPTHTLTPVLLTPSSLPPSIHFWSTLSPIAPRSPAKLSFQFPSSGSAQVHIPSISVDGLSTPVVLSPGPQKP
# Procedure, shortened: as §1
# GABPA = target: T3, GABPA (Homo sapiens, UniProt Q06546 1-454)
# T3 sequence: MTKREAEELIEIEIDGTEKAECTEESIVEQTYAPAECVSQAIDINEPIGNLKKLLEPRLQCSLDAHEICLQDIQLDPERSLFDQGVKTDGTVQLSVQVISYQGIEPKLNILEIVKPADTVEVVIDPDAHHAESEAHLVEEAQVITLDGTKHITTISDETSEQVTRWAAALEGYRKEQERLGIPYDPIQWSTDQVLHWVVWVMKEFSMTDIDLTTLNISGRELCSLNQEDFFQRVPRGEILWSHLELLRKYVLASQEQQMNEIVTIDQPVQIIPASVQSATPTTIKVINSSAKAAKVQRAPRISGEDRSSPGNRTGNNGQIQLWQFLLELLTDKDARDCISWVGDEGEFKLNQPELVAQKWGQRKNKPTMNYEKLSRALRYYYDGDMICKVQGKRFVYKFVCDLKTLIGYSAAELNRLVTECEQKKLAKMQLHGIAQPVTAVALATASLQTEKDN
# Procedure, shortened: as §1
# ELF4 = ELF4 (Homo sapiens, UniProt Q99607 1-663)
# Chain of ELF4 (Q99607 whole entry): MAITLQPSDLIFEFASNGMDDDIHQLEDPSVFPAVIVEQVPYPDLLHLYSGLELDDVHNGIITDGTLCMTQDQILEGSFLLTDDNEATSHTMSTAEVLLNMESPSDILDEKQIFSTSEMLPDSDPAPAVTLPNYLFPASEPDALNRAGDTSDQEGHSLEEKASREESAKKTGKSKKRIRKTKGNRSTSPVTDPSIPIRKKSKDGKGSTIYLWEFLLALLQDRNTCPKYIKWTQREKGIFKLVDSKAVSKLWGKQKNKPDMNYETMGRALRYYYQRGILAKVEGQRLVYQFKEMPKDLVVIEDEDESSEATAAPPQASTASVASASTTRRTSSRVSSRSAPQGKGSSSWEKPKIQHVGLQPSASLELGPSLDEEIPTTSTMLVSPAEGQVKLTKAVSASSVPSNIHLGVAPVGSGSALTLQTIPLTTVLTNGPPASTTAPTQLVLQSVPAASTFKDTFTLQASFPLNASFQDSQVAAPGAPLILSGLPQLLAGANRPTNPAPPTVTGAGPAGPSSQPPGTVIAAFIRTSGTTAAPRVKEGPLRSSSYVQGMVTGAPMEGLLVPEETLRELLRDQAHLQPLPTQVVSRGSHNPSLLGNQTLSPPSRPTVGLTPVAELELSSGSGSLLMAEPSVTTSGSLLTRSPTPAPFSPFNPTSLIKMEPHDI
# Procedure, shortened: as §1
# ELK4 = target: T4, ELK4 (Homo sapiens, UniProt P28324-2 1-405)
# T4 sequence: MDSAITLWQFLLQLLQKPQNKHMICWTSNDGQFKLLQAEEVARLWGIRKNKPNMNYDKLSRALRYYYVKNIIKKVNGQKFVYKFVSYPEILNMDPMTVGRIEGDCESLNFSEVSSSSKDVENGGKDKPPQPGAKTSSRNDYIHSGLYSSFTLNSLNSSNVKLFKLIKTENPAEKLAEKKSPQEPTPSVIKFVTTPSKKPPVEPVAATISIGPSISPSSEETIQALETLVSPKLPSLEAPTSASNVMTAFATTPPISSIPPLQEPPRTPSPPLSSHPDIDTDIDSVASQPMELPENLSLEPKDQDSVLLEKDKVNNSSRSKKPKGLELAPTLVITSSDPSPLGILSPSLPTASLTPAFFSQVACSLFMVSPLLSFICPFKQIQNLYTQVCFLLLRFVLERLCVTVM
# Procedure, shortened: as §1
# ERF = target: T5, ERF (Homo sapiens, UniProt P50548 1-548)
# T5 sequence: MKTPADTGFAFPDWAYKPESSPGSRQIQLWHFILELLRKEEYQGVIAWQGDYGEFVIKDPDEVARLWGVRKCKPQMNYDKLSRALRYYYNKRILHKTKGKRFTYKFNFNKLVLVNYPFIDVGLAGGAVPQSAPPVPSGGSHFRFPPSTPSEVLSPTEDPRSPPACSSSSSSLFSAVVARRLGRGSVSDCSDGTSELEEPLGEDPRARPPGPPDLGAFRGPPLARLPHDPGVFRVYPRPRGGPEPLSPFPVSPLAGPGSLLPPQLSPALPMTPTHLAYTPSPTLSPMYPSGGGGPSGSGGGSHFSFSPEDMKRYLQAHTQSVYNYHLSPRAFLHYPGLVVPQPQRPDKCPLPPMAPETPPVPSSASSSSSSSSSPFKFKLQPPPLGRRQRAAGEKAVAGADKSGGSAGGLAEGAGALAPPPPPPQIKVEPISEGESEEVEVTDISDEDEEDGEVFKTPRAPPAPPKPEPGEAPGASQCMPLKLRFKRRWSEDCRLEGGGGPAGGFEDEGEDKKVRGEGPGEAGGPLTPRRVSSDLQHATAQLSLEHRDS
# Procedure, shortened: as §1
# ETV3L = target: T6, ETV3L (Homo sapiens, UniProt Q6ZN32 1-361)
# T6 sequence: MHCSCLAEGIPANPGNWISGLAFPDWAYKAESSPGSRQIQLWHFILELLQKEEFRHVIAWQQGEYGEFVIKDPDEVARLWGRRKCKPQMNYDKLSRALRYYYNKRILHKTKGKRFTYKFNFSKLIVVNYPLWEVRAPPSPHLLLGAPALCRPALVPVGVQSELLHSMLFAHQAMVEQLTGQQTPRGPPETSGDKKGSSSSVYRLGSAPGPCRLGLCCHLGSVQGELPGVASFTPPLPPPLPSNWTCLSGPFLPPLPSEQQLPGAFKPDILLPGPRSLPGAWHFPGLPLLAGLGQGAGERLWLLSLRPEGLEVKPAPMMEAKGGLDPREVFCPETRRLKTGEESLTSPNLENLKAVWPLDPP
# Procedure, shortened: as §1
# SPIB = SPIB (Homo sapiens, UniProt Q01892 1-262)
# Chain of SPIB (Q01892 whole entry): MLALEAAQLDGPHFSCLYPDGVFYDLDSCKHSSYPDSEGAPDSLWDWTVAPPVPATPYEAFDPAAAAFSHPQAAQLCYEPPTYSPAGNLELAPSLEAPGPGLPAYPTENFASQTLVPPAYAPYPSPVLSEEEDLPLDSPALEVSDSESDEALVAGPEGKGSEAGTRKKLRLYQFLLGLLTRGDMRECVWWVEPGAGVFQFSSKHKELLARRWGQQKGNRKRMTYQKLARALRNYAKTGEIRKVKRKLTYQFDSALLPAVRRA
# Procedure, shortened: as §1
# ELK3 = target: T7, ELK3 (Homo sapiens, UniProt P41970 1-407)
# T7 sequence: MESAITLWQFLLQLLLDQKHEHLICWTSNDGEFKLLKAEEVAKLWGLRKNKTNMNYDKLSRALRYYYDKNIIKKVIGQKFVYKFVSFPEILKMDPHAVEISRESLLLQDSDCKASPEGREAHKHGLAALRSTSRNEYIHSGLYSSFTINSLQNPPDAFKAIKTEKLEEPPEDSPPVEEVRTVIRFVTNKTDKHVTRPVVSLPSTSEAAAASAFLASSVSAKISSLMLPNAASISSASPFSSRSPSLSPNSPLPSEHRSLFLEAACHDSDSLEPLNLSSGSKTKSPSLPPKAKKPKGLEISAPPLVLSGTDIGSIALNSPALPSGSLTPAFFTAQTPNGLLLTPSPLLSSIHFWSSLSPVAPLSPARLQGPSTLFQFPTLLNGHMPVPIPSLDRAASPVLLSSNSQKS
# Procedure, shortened: as §1
# FEV = target: T8, FEV (Homo sapiens, UniProt Q99581 1-238)
# T8 sequence: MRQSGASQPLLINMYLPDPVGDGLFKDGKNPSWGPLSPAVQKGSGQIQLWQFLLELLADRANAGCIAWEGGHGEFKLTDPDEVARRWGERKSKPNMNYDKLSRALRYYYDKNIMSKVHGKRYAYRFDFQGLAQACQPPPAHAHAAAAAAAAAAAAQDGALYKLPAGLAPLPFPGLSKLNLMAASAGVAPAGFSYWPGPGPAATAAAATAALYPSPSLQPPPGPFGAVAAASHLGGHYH
# Procedure, shortened: as §1
# ETV2 = target: T9, ETV2 (Homo sapiens, UniProt O00321 1-342)
# T9 sequence: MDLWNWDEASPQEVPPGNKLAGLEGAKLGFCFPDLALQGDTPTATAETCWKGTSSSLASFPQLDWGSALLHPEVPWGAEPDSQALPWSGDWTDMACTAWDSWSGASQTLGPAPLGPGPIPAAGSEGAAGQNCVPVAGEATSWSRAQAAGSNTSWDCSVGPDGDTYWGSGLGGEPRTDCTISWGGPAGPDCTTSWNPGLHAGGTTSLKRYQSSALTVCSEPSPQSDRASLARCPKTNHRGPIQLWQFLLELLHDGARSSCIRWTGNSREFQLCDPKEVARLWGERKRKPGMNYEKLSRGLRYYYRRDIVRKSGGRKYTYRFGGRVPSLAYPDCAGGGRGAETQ
# Procedure, shortened: as §1
# ELF3 = target: T10, ELF3 (Homo sapiens, UniProt P78545 1-371)
# T10 sequence: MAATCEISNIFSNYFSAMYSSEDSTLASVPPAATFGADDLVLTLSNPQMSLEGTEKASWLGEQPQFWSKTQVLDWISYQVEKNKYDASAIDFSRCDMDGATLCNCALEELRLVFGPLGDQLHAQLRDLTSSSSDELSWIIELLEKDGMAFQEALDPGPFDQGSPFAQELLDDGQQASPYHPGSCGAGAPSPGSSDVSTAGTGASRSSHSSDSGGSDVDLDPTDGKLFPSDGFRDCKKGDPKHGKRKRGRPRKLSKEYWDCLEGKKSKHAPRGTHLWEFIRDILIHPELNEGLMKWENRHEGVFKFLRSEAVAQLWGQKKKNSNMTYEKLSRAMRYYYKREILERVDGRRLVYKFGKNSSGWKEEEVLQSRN
# Procedure, shortened: as §1
# CRX = CRX (Homo sapiens, UniProt O43186 1-299)
# Chain of CRX (O43186 whole entry): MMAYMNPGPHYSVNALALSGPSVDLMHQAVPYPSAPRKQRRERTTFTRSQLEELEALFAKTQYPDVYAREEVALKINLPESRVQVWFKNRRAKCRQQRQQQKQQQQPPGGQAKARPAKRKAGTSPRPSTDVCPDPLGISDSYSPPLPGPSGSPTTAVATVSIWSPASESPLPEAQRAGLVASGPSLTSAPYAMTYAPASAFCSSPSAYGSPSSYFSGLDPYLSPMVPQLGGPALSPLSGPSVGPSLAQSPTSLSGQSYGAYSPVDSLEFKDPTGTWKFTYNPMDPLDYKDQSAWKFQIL
# Procedure, shortened: as §1
# ETV1 = ETV1 (Homo sapiens, UniProt P50549 1-477)
# Chain of ETV1 (P50549 whole entry): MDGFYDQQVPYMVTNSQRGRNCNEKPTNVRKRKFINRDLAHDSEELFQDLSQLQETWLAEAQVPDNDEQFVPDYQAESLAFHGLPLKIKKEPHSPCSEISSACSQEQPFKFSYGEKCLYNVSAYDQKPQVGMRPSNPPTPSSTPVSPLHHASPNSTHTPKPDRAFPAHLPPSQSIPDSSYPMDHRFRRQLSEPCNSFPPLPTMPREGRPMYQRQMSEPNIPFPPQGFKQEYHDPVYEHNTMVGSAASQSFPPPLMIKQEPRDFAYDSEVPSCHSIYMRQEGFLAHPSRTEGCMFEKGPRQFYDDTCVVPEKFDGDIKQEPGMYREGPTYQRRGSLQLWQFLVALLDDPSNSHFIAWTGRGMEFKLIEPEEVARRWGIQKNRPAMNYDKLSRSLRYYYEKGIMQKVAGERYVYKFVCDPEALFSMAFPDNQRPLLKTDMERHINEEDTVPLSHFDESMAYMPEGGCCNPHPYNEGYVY
# Procedure, shortened: as §1
# ETS2 = target: T11, ETS2 (Homo sapiens, UniProt P15036 1-469)
# T11 sequence: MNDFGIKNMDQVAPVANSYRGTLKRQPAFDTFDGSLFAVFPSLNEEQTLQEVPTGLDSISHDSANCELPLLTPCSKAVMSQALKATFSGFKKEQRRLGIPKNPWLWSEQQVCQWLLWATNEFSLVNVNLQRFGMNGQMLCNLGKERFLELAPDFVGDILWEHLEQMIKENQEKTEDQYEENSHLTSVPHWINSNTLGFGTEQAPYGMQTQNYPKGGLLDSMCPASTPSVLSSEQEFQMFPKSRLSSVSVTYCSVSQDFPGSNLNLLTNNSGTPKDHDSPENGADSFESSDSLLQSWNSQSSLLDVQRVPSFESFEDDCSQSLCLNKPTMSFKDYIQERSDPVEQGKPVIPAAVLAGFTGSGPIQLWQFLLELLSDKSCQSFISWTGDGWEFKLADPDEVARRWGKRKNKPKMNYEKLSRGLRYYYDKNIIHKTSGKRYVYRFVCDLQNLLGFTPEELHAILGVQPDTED
# Procedure, shortened: as §1
# SPDEF = target: T12, SPDEF (Homo sapiens, UniProt O95238 1-335)
# T12 sequence: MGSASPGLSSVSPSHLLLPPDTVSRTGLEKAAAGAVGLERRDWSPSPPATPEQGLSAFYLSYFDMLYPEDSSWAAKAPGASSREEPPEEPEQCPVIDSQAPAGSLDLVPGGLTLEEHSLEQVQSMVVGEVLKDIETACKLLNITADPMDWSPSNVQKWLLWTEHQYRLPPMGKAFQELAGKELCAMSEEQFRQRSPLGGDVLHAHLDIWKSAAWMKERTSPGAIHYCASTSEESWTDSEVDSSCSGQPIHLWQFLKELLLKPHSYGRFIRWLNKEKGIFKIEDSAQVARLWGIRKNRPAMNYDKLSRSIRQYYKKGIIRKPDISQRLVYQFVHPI
# Procedure, shortened: as §1
# ETV6 = ETV6 (Homo sapiens, UniProt P41212 1-452)
# Chain of ETV6 (P41212 whole entry): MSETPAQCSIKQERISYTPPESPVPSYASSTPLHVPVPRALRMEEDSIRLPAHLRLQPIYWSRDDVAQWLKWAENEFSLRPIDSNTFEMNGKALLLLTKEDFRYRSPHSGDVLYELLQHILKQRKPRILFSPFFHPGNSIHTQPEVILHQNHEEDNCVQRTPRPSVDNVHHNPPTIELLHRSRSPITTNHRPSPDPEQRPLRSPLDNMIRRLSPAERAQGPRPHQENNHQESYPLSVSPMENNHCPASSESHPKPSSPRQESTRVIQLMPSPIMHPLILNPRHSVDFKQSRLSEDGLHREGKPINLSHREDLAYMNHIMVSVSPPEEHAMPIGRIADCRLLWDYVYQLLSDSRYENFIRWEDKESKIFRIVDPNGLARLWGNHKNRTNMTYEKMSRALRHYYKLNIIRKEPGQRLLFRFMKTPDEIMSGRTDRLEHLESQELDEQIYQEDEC
# Procedure, shortened: as §1
sequence,measurement,setting,value
GACTGC,binding signal,FLI1,"1.03 fold enrichment (6-mer frequency, TF over GST control)"
same,binding signal,ELK1,"1.03 fold enrichment (6-mer frequency, TF over GST control)"
same,binding signal,GABPA,"1.11 fold enrichment (6-mer frequency, TF over GST control)"
same,binding signal,ELF4,"1.01 fold enrichment (6-mer frequency, TF over GST control)"
same,binding signal,ELK4,"1.08 fold enrichment (6-mer frequency, TF over GST control)"
same,binding signal,ERF,"1.03 fold enrichment (6-mer frequency, TF over GST control)"
same,binding signal,ETV3L,"1.02 fold enrichment (6-mer frequency, TF over GST control)"
TCAGCC,binding signal,FLI1,"1 fold enrichment (6-mer frequency, TF over GST control)"
same,binding signal,ELK1,"1.11 fold enrichment (6-mer frequency, TF over GST control)"
same,binding signal,GABPA,"1.06 fold enrichment (6-mer frequency, TF over GST control)"
same,binding signal,SPIB,"1.05 fold enrichment (6-mer frequency, TF over GST control)"
same,binding signal,ELK3,"1.13 fold enrichment (6-mer frequency, TF over GST control)"
same,binding signal,FEV,"1.04 fold enrichment (6-mer frequency, TF over GST control)"
same,binding signal,ELF4,"1.11 fold enrichment (6-mer frequency, TF over GST control)"
same,binding signal,ELK4,"1.02 fold enrichment (6-mer frequency, TF over GST control)"
same,binding signal,ETV2,"1.03 fold enrichment (6-mer frequency, TF over GST control)"
same,binding signal,ELF3,"1 fold enrichment (6-mer frequency, TF over GST control)"
same,binding signal,CRX,"1.17 fold enrichment (6-mer frequency, TF over GST control)"
same,binding signal,ETV1,"1.02 fold enrichment (6-mer frequency, TF over GST control)"
same,binding signal,ETV3L,"1.02 fold enrichment (6-mer frequency, TF over GST control)"
same,binding signal,ETS2,"1 fold enrichment (6-mer frequency, TF over GST control)"
same,binding signal,SPDEF,"1.03 fold enrichment (6-mer frequency, TF over GST control)"
same,binding signal,ETV6,"1.01 fold enrichment (6-mer frequency, TF over GST control)"
